Common to all, as to test: NCI-60 one-dose screen, 48 h (100 = growth as untreated, 0 = no growth, -100 = all killed)
In one test the test system is SR leukemia. The note with it: 10 µM unless noted.
For the next test, the system named is RPMI-8226 leukemia. Particulars: 10 µM unless noted.
The test system of the next test is OVCAR-8 ovarian. The note with it: 10 µM unless noted.
The test system of another test is OVCAR-5 ovarian. Particulars: 10 µM unless noted.
In another test the test system is OVCAR-4 ovarian. The note with it: 10 µM unless noted.
A further test deals with SK-OV-3 ovarian. The note with it: 10 µM unless noted.
The subject of another test is IGROV1 ovarian. Particulars: 10 µM unless noted.
The next test has as its system OVCAR-3 ovarian. The note with it: 10 µM unless noted.
The subject of another test is NCI/ADR-RES ovarian. The note with it: 10 µM unless noted.
The next test relates to T-47D breast. Particulars: 10 µM unless noted.
The next test has as its system BT-549 breast. Particulars: 10 µM unless noted.
In another test the test system is MDA-MB-435 melanoma. The note with it: 10 µM unless noted.
A further test has as its system SW-620 colon. Particulars: 10 µM unless noted.
The next test concerns MCF7 breast. Particulars: 10 µM unless noted.
Another test relates to HCT-116 colon. The note with it: 10 µM unless noted.
The next test has as its system HCC-2998 colon. The note with it: 10 µM.
The next test concerns KM12 colon. Particulars: 10 µM unless noted.

This is part of a sample that, as a whole, favours compounds with a hit. Of some 83,000 tested, about 20% had one in any assay.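 Note: values are percent growth. 100 is the growth of untreated cells, values between 100 and 0 indicate rising inhibition; between -100 and 0 indicates cell death.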 A number with no mark means an inactive call. Calls of active or inactive are those of the source. The calls were made as follows: active = growth percent below 10; inactive = the rest.

The values that follow come from PubChem BioAssay (NCI).

On to `COc1ccc(-c2cc3c(C)nc(N)nc3n(C3CCC(OCCO)CC3)c2=O)cn1` (stereo unspecified), for which the growth with SR leukemia is 1.95% (active); in the test on RPMI-8226 leukemia it was 3.64% (active); in the test on OVCAR-8 ovarian, -12.6% (active); in the test on OVCAR-5 ovarian, -18.8% (active); in the test on OVCAR-4 ovarian it was -7.57% (active); in the test on SK-OV-3 ovarian it was -49.9% (active). Also, the growth with IGROV1 ovarian was -36.9% (active); in the test on OVCAR-3 ovarian, -10.5% (active); in the test with NCI/ADR-RES ovarian, -14.7% (active); in the test with T-47D breast, -50.5% (active); with BT-549 breast it was -18.1% (active); with MDA-MB-435 melanoma, -18.5% (active). The growth with SW-620 colon is 7.56% (active); in the test with MCF7 breast, 1.58% (active); in the test with HCT-116 colon, 7.89% (active); in the test with HCC-2998 colon, -0.799% (active); with KM12 colon it was 5.53% (active).
Consider `CN1CCN(c2nc(C3=C(c4c[nH]c5ccccc45)C(=O)NC3=O)c3ccccc3n2)CC1`, for which the growth in the test on SR leukemia is 68.7%; with RPMI-8226 leukemia it was 97.8%; in the test with OVCAR-8 ovarian, 66.9%; with OVCAR-5 ovarian it was 25.1%; in the test with OVCAR-4 ovarian, 71.9%; in the test with SK-OV-3 ovarian, 87.1%. Moreover, the growth in the test on IGROV1 ovarian was 75.4%; with OVCAR-3 ovarian, 110%; in the test on NCI/ADR-RES ovarian it was 85.1%; with T-47D breast, 102%; in the test with BT-549 breast, 91%; in the test with MDA-MB-435 melanoma it was 41.8%. Further, the growth with SW-620 colon was 48.4%; in the test with MCF7 breast, 95.1%; in the test with HCT-116 colon, 32.4%; in the test on HCC-2998 colon it was 19.2%; with KM12 colon, 36.1%.
Consider `NC(=O)Nc1cc(-c2cccc(F)c2)sc1C(=O)N[C@H]1CCCNC1`, for which the growth in the test on SR leukemia was -6.47% (active); in the test on RPMI-8226 leukemia it was 6.16% (active); in the test on OVCAR-8 ovarian, -15.2% (active); in the test on OVCAR-5 ovarian it was 2.28% (active); in the test with OVCAR-4 ovarian, 25.5%; in the test on SK-OV-3 ovarian, -46.4% (active). For the same compound, the growth with IGROV1 ovarian is -50.5% (active); with OVCAR-3 ovarian it was -1.15% (active); in the test on NCI/ADR-RES ovarian, 10%; with T-47D breast, 15.1%; in the test on BT-549 breast, -60.9% (active); in the test on MDA-MB-435 melanoma, -25.8% (active). The growth in the test with SW-620 colon was -7.1% (active); with MCF7 breast, 14.3%; in the test on HCT-116 colon it was -9.03% (active); with HCC-2998 colon, -34.6% (active); in the test with KM12 colon, 1.83% (active).
On to `C=CCn1c(=O)c2cnc(Nc3ccc(N4CCN(C)CC4)cc3)nc2n1-c1cccc(C(C)(C)O)n1`, for which the growth with SR leukemia was 4.58% (active); in the test with RPMI-8226 leukemia, 10.1%; in the test with OVCAR-8 ovarian, 8.75% (active); in the test with OVCAR-5 ovarian, 25.1%; in the test with OVCAR-4 ovarian, 20.2%; in the test on SK-OV-3 ovarian, -1.76% (active). In addition, the growth is 3.06% (active) in the test with IGROV1 ovarian; -8.58% (active) in the test on OVCAR-3 ovarian; 25.1% in the test with NCI/ADR-RES ovarian; 36.4% in the test with T-47D breast; 1.3% (active) with BT-549 breast; -61.7% (active) in the test on MDA-MB-435 melanoma. The growth in the test on SW-620 colon was 14.6%; with MCF7 breast, 15.7%; in the test on HCT-116 colon, 2.48% (active); in the test on HCC-2998 colon, 9.01% (active); in the test with KM12 colon, 0.327% (active).
For the compound `O=C(c1ccc(/C=C/c2n[nH]c3ccccc23)cc1)N1CCNCC1`, the growth with SR leukemia was 5.24% (active); in the test with RPMI-8226 leukemia it was 48.9%; in the test with OVCAR-8 ovarian, 58.8%; in the test on OVCAR-5 ovarian, 14.4%; with OVCAR-4 ovarian, 54.8%; in the test with SK-OV-3 ovarian, 48.5%. For the same compound, the growth is 33.5% with IGROV1 ovarian; 66.8% with OVCAR-3 ovarian; 82.1% in the test on NCI/ADR-RES ovarian; 84.1% in the test with T-47D breast; 22.6% in the test with BT-549 breast; 38.7% in the test with MDA-MB-435 melanoma. The growth was 11.7% in the test with SW-620 colon; 24% with MCF7 breast; 17.7% in the test on HCT-116 colon; 66.3% with HCC-2998 colon; 8.09% (active) with KM12 colon.
As to `C=CC(=O)N1CCC[C@@H](n2nc(-c3ccc(Oc4ccccc4)cc3)c3c(N)ncnc32)C1`, the growth in the test with SR leukemia is 50.3%; in the test on RPMI-8226 leukemia it was 42.1%; with OVCAR-8 ovarian, 40.1%; in the test on OVCAR-5 ovarian it was 81.7%; with OVCAR-4 ovarian, 60.6%; in the test on SK-OV-3 ovarian it was -2.8% (active). For the same compound, the growth in the test on IGROV1 ovarian was 7.56% (active); in the test with OVCAR-3 ovarian it was 66.3%; with NCI/ADR-RES ovarian, 46.4%; in the test on T-47D breast it was 0.0664% (active); in the test on BT-549 breast it was 34.6%; in the test with MDA-MB-435 melanoma, 59.6%. Also, the growth in the test on SW-620 colon was 95.2%; in the test with MCF7 breast, 52.6%; in the test on HCT-116 colon it was 59.8%; in the test with HCC-2998 colon, 103%; with KM12 colon it was 53.6%.
For `COc1cc(Nc2ncc3c(n2)-c2ccc(Cl)cc2C(c2c(F)cccc2OC)=NC3)ccc1C(=O)O`, the growth with SR leukemia is 5.63% (active); with RPMI-8226 leukemia, 82.7%; in the test on OVCAR-8 ovarian it was 68.3%; in the test with OVCAR-5 ovarian it was 82.4%; in the test on OVCAR-4 ovarian it was 78.4%; in the test on SK-OV-3 ovarian it was 61.6%. Besides, the growth with IGROV1 ovarian is 63.3%; with OVCAR-3 ovarian it was 72.9%; in the test with NCI/ADR-RES ovarian it was 64.2%; in the test with T-47D breast, 79.6%; in the test on BT-549 breast it was 62.8%; in the test with MDA-MB-435 melanoma it was 85.9%. Besides, the growth with SW-620 colon is 54.7%; with MCF7 breast, 42.5%; in the test on HCT-116 colon, 45.3%; with HCC-2998 colon, 87.5%; in the test with KM12 colon, 28.3%.
As to `Cc1ccc(C(=O)Nc2ccc(CN3CCN(C)CC3)c(C(F)(F)F)c2)cc1C#Cc1cnc2cccnn12`, the growth in the test on SR leukemia was -28.2% (active); with RPMI-8226 leukemia, -45.5% (active); in the test with OVCAR-8 ovarian, -95.8% (active); with OVCAR-5 ovarian, -81.9% (active); in the test with OVCAR-4 ovarian it was -76.2% (active); in the test on SK-OV-3 ovarian, -94% (active). Further, the growth is -65.5% (active) in the test on IGROV1 ovarian; -95.9% (active) with OVCAR-3 ovarian; -49.1% (active) in the test with NCI/ADR-RES ovarian; -70.9% (active) in the test on T-47D breast; -97.7% (active) in the test on BT-549 breast; -98.2% (active) in the test with MDA-MB-435 melanoma. Moreover, the growth with SW-620 colon is -87.6% (active); in the test on MCF7 breast, -74.1% (active); with HCT-116 colon, -85.3% (active); in the test with HCC-2998 colon it was -91.8% (active); in the test on KM12 colon, -91.3% (active).
